Compounds with a hit are over-represented: about 7% of the library has one in this group of screens.
BAZ2B inh – qHTS Assay for Inhibitors of BAZ2B; Bromodomain adjacent to zinc finger domain protein 2B (Homo sapiens), Q9UIF8; AlphaScreen BAZ2B-H3K14Ac peptide displacement; Potency, µM (doses to about 114 µM), usual class: inhibitors; 4.4% of 360,000 active; AID 504333, 2011; note: nearly all actives have a fitted effect of over 60% in size
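In this displacement format the biotinylated H3(5-23) peptide acetylated at Lys14 serves as ligand at 50 nM, with BAZ2B at 50 nM in PBS pH 7.4 containing 0.01% Tween-20. Donor and acceptor beads are 10 ug/mL final.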
PLK1 PBD block – qHTS for Inhibitors of PLK1-PDB (polo-like kinase 1 - polo-box domain): Primary Screen; Serine/threonine-protein kinase PLK1 (Homo sapiens), P53350; Plk1 PBD binding of FITC phosphopeptide, fluorescence polarization; Potency, µM, most hits filed as inhibitors; 2.8% of 360,000 active; AID 720504, 2013; note: series mostly up to about 57 µM; nearly all actives have a fitted effect of over 65% in size
KAT2A inh – qHTS Assay for Inhibitors of GCN5L2 | AID 504327, 2011 | GCN5L2 HAT assay, ThioGlo1 CoA-SH fluorescence | Histone acetyltransferase KAT2A (Homo sapiens), Q92830 | 0.21% of 390,000 active | Potency, µM (highest dose often 58.9 µM), actives largely listed as inhibitors
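GCN5L2 (20 nM) in 50mM HEPES pH 7.5, 0.1mM EDTA, 0.01% Tween-20 preincubated 15 min with compounds at room temperature. Reaction started with H3(1-25) 75uM, acetyl-CoA 70uM, ThioGlo1 50uM; CoA-thiol fluorescence (Ex340/Em540) read at 0 and 20 min.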
PI5P4K alpha inh – qHTS for Inhibitors of phosphatidylinositol 5-phosphate 4-kinase (PI5P4K); Phosphatidylinositol 5-phosphate 4-kinase type-2 alpha (Homo sapiens), P48426; PI5P4Kalpha enzyme, ADP-Glo luminescence, 60 min; stronger effect = lower value; max response, %; 1.2% of 330,000 active; AID 652105, 2013; active = max response of -50% or lower; inconclusive = between -30% and -50%; inactive = -30% or higher; note: value at the top dose of about 77 µM
Target sequence (P48426 whole entry, looked up): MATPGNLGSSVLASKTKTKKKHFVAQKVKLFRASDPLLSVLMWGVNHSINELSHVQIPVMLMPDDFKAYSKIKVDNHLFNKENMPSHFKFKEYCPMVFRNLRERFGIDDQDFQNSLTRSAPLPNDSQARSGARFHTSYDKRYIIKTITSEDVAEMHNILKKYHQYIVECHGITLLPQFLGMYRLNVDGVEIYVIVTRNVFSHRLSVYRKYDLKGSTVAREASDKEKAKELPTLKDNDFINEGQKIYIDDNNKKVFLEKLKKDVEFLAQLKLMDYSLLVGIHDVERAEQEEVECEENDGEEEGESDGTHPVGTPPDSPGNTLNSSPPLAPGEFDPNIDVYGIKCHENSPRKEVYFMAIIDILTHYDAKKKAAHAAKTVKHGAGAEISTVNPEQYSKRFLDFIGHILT
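Reactions run in 0.038 M HEPES pH 7.4, 0.28 mM EGTA, 0.1% CHAPS and 5% DMSO, with PI5P4Kalpha, substrate, compound and 5 microM ATP final, one hour at room temperature. Readout is ADP-Glo luminescence.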
JMJD2A Tudor inh – qHTS Assay for Inhibitors of JMJD2A-Tudor Domain; Lysine-specific demethylase 4A (Homo sapiens), O75164; AlphaScreen JMJD2A-Tudor / H3K4me3 peptide binding; Potency, µM (highest dose often 114 µM), most hits filed as inhibitors; 4.4% of 390,000 active; AID 504339, 2011; note: nearly all actives have a fitted effect of over 50% in size
HP1b binding inh – HTS for Inhibitors of HP1-beta Chromodomain Interactions with Methylated Histone Tails; AlphaScreen HP1-beta / biotin-H3K9me3 peptide binding; Potency, µM (highest dose often 114 µM), hits mostly inhibitors; 0.56% of 390,000 active; AID 540317, 2011; note: nearly all actives have a fitted effect of over 70% in size
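AlphaScreen: HP1-beta (50 nM) preformed 30 min with biotin-H3(1-18)K9me3 peptide (50 nM) in PBS pH 7.4, 0.01% Tween-20. Compound added for 30 min at RT, then streptavidin donor/nickel chelate acceptor beads (10 ug/mL) for 30 min.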
Hits are given with their value; 0 = inactive; ? = inconclusive; - = not tested or not shown; ! = a repeat was not active; [ ] = another dose, or the depositor's remark. Unless noted, calls come from the whole dose curve; as a rule, active = well fitted curve in the direction sought with a large enough effect; inconclusive = small, poorly fitted or top-dose-only effect, or another doubt; inactive = no such curve, though single readings can be large; an effect the other way counts as inactive or inconclusive.

SMILES | BAZ2B inh | PLK1 PBD block | KAT2A inh | PI5P4K alpha inh | JMJD2A Tudor inh | HP1b binding inh
Cc1cccc(N2C(=O)NC(=O)/C(=C/c3ccc(N4CCOCC4)cc3)C2=O)c1 | - | 11.9µM | 0 | 0 | 0 | 0
CC(C)[C@H](NC(=O)[C@H](CCC(=O)O)NC(=O)[C@H](Cc1ccccc1)NC(=O)[C@@H](C)NC(=O)[C@@H](N)Cc1ccc(O)cc1)C(=O)N[C@H](C(=O)NCC(N)=O)C(C)C | - | - | 0 | - | - | -
CCOc1ccccc1N=Cc1c(O)n(C)c(=O)n(C)c1=O | 0 | 0 | 0 | 0 | 0 | 0
NC(=O)c1ncn([C@@H]2O[C@H](CO)[C@@H](O)[C@H]2O)n1 | 0 | 0 | 0 | 0 | 0 | 0
C=CCOc1ccc(CC2C(=O)N(C)C(=O)N(C)C2=O)cc1 | 0 | ? | 0 | ? | 0 | 0
COc1ccc(OC)c(C2=NOC(C(=O)N3CCC4(CC3)OCCO4)C2)c1 (stereo unspecified) | 0 | 0 | 0 | - | 25µM | 0
O=C1NC(=O)N(c2ccccc2)C(=O)/C1=C\c1ccccc1[N+](=O)[O-] | 0 | ? | 0 | ? | 0 | 0
O=C1NC(=O)N(Cc2ccc(F)cc2)C(=O)/C1=C\c1ccc(N2CCCC2)cc1 | ? | 1.5µM | 0 | -58.9 | ? | 0
COc1ccc2[nH]cc(CCNCc3cccnc3)c2c1 | ? | 0 | 0 | 0 | 0 | 0
CO[C@H]1C=C2CCN(C)[C@@H]2[C@@H]2c3cc4c(cc3C(=O)O[C@H]21)OCO4 | - | - | 0 | - | - | -
COc1cc(CN2CCN(C(=O)Cc3ccccc3)CC2)cc(OC)c1OC | ? | 0 | 0 | 0 | 7.1µM | ?
CCOP(=O)(OCC)OCC | 0 | 0 | 0 | 0 | 0 | 0
O=C(Nc1cccc(C(=O)Nc2cc(C(=O)Nc3ccc([S+](=O)([O-])[O-])c4cc([S+](=O)([O-])[O-])cc(SOOO)c34)ccc2F)c1)Nc1cccc(C(=O)Nc2cc(C(=O)Nc3ccc([S+](=O)([O-])[O-])c4cc([S+](=O)([O-])[O-])cc([S+](=O)([O-])[O-])c34)ccc2F)c1 | - | - | 0 | - | - | -
O=Cc1ccc(O)c(O)c1 | 56µM | 0 | 0 | 0 | 22µM | 0
CCN1CCN(CC(=O)c2c(C)n(Cc3ccccc3)c3ccc(OC)cc23)CC1 | 0 | 21µM | 0 | 0 | ? | ?
COc1ccc2[nH]c(C)c(CCNCc3cccnc3)c2c1 | 20µM | 0 | 0 | 0 | 7.1µM | ?
CC(=O)Nc1c2sscc-2n(C)c1=O | - | - | 0 | - | - | -
Nc1ccc2c(c1)Cc1ccccc1-2 | 50µM | 0 | 0 | 0 | ? | ?
NCC(N)C(=O)c1ccccc1 (stereo unspecified) | - | - | 0 | - | - | -
Cc1cc(Cc2c(O)[nH]c(=S)[nH]c2=O)ccc1OC(C)C | 0 | 27µM | ? | ? | 89µM | ?
CC(C)C1(C)N=C(c2ncccc2C(=O)O)NC1=O (stereo unspecified) | 28.2µM | 0 | 0 | - | 22.4µM | 0
Fc1ccccc1CNCCc1c[nH]c2ccccc12 | 56µM | 0 | 0 | 0 | 45µM | ?
FC(F)(F)c1ccc(CNCCc2ccc3c(c2)OCO3)cc1 | 79.4µM | 0 | 0 | 0 | 56.2µM | 0
O=C1c2ccccc2C(=O)c2ccccc21 | - | - | 0 | - | - | -
COc1cc(/C=C/[N+](=O)[O-])ccc1O | 45µM | 19µM | 0 | 0 | ? | ?
SMILES | BAZ2B inh | PLK1 PBD block | KAT2A inh | PI5P4K alpha inh | JMJD2A Tudor inh | HP1b binding inh
Clc1cccc(C2NCc3ccccc3-n3cccc32)c1 (stereo unspecified) | 0 | 30µM | 0 | 0 | 0[11.4 µM] | 0
COc1cccc(N2CCN(C(=O)C3CCCN(S(=O)(=O)c4ccc5c(c4)oc(=O)n5C)C3)CC2)c1 (stereo unspecified) | 0 | 0 | 0 | 0 | 0 | 0
CN1C2CCC1CC(OC(=O)c1cccc(O)c1)C2 (stereo unspecified) | - | 0 | - | 0 | 0 | 0
Cc1ccc(CC2C(=O)N(C)C(=O)N(C)C2=O)s1 | 0 | 27µM | 0 | - | 0 | 0
COc1cc2c(c(OC)c1OC)-c1ccc(OC)c(=O)cc1[C@H](NC(C)=O)CC2 | - | - | 0 | - | - | -
COc1ccccc1N1CCN(Cc2ccc(Br)cc2)CC1 | ? | 0 | ? | 0 | 0 | 0
N#CC(C#N)=NNc1ccc(-n2ccc(C(F)(F)F)n2)cc1 | 32µM | ? | ? | 0 | ? | 0
COc1ccc(NC(=O)Cn2c(=O)c3cccn3c3ccccc32)cc1Cl | 0 | - | 0 | - | 0 | 0

Screens: PubChem, National Center for Advancing Translational Sciences (NCATS)
